Shown are actives, neighbours in structure and some others; about 1.2% of the full set was active somewhere.
EPAC1 antagonist: blocks human EPAC1 exchange factor; O95398; Potency, µM (top dose mostly 115 µM), for the others: at the highest dose activity change, negative = inhibition, most hits filed as inhibitors; 0.14% of 360,000 active; EPAC1 GEF assay, Rap1b-BODIPY-GDP exchange fluorescence;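 note: plate controls were vehicle for no effect and positive control for full effect; nearly all actives have a fitted effect of over 50% in size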
EPAC1 ag: activates human EPAC1 exchange factor. EPAC1 agonist qHTS, biochemical assay; response scale: 100% = response to 6.5 mM cAMP. Potency, µM (series often up to 154 µM), for the others: top-dose activation, most hits filed as activators. 0.073% of 360,000 active; note: nearly all actives have a fitted effect of over 60% in size
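Multi-concentration qHTS readout: loss of Rap1B-bound BODIPY-GDP fluorescence driven by 100 nM EPAC1 with excess GDP (50 uM), monitored kinetically at room temperature; agonist response expressed relative to 6.5 mM cAMP.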
EPAC2 agonist: activates human EPAC2 exchange factor; Potency, µM (titrated, usually from 154 µM), for the others: top-dose activation, hits mostly activators; AID 720711; 0.079% of 360,000 active; EPAC2 activation, biochemical qHTS; response scale: 100% = 6.5 mM cAMP response; note: nearly all actives have a fitted effect of over 50% in size
Target sequence (Q8WZA2 whole entry, looked up): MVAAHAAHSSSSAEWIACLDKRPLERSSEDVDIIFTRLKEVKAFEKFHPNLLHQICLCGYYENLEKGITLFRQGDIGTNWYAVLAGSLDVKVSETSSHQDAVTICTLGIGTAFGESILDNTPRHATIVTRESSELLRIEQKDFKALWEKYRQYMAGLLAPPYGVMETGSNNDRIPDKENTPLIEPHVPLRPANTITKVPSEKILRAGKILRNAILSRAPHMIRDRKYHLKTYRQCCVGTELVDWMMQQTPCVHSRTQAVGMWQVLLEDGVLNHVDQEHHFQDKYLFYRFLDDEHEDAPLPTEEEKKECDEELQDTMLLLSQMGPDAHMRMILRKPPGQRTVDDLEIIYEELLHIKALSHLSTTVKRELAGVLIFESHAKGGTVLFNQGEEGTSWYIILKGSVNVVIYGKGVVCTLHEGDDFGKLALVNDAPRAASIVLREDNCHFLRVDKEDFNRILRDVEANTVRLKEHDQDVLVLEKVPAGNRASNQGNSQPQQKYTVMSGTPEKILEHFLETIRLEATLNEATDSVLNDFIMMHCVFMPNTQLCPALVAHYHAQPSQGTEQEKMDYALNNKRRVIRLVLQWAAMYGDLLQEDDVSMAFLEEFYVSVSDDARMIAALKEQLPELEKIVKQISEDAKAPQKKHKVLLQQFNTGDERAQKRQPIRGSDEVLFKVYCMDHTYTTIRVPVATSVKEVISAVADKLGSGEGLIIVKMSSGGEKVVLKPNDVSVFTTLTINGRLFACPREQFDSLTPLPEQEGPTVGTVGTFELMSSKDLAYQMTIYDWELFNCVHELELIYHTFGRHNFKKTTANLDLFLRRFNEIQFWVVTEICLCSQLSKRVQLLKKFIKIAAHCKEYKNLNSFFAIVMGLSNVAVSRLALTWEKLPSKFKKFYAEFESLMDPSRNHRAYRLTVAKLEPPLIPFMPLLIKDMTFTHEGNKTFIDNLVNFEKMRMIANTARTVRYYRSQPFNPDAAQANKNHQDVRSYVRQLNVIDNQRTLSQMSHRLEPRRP
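Setup: EPAC2 100 nM, labeled Rap1B complex 250 nM, free GDP 50 uM. Compound titrations pinned in, brief spin, 5 min room temperature incubation. Kinetic fluorescence read over 30 min, normalized to 6.5 mM cAMP.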
USP1-UAF1 inh: inhibitors of human USP1/UAF1 deubiquitinase; O94782; recombinant USP1/UAF1, Ub-Rhodamine cleavage fluorescence; Potency, µM (highest dose often 57.1 µM), inactives show top-dose activity change, negative = inhibition, hits mostly inhibitors; 0.23% of 390,000 active; AID 743255; note: % is set by controls: 0 for no effect and ±100 for the full control effect; nearly all actives have a fitted effect of over 60% in size
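USP1/UAF1 complex at 1 nM was preincubated with compound for 15 min at room temperature, then Ub-Rho substrate (150nM final) was added. Fluorescence (480/540 nm) was read kinetically, 6 reads every 60 seconds.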
VDR inh: blocks the human vitamin D receptor. 0.93% of 400,000 active. VDR-SRC2-3 peptide fluorescence polarization, 2 h. Potency, µM, for the others: max response, negative = inhibition, most hits filed as inhibitors. P11473; note: % is set by controls: 0 for no effect and ±100 for the full control effect
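Fluorescence polarization assay of small-molecule disruption of VDR binding to coregulator peptide SRC2-3. Compounds and controls pin-transferred, then read after 2 h incubation at ambient room temperature.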
EPAC2 antag: blocks human EPAC2 exchange factor; 0.18% of 360,000 active; Q8WZA2; AID 720708; EPAC2 GEF exchange of Rap1B-BODIPY-GDP, fluorescence; Potency, µM (series often up to 114 µM), inactives show top-dose activity, negative = inhibition, most hits filed as inhibitors; note: % is set by controls: 0 for no effect and ±100 for the full control effect; nearly all actives have a fitted effect of over 45% in size
* = called active by the depositor; ? = inconclusive; . = not tested or not shown; ! = not active in a repeat; [ ] = another dose, or the depositor's remark. Calls come from the whole dose curve; as a rule, active = well fitted curve in the direction sought with a large enough effect; inconclusive = small, poorly fitted or top-dose-only effect, or another doubt; inactive = no such curve, though single readings can be large; an effect the other way counts as inactive or inconclusive. Potency is the fitted concentration of half-maximal effect.

SMILES	EPAC1 antagonist	EPAC1 ag	EPAC2 agonist	USP1-UAF1 inh	VDR inh	EPAC2 antag
O=C(O)c1ccccc1NS(=O)(=O)c1ccc(NN=Cc2ccc(F)cc2)c([N+](=O)[O-])c1	50.1µM*	3.9%	6.1%	-11.6%	-24.5%	-10.4%
Cc1cc(/C=C2\NC(=O)NC2=O)c(C)n1-c1ccc(N2CCOCC2)cc1	17.4%	-14.0%	13.5%	?	7.8%	2.5%
Cc1[nH][nH]c(=O)c1C(c1c(C)[nH][nH]c1=O)c1cn(C)c2ccccc12	-14.6%	3.1%	13.7%	?	4.7%	-4.0%
CCCCCc1c2c(cc(O)c1C(=O)O)OC(=O)c1cc(C(=O)CCCC)c(OC)cc1O2	50.1µM*	-32.1%	4.4%	-24.0%	79.4µM*	?
CCS(=O)(=O)C1=NN2C(=N)/C(=C\c3ccc(OCCOc4cccc(OC)c4)c(OC)c3)C(=O)N=C2S1	?	-5.7%	-1.1%	-11.2%	-17.5%	?
COc1cc(/C=C/c2cccc[n+]2C)ccc1OCC(=O)Nc1ccccc1C	-1.2%	-0.5%	12.9%	-5.6%	10.9%	1.9%
Cc1cc(C)cc(N=Cc2ccc([N+](=O)[O-])s2)c1	?	-0.3%	6.5%	12.6µM*	-15.3%	-3.5%
CC(CNC(=O)c1ccc(Cn2c(=O)c3cccn3c3cccnc32)cc1)c1ccccc1 (stereo unspecified)	.	.	.	-12.2%	5.3%	.
CCCCN(CCCN)c1ccc(Br)cn1	.	.	.	.	-8.7%	.
CC(C)(C=O)C1=CC(=O)c2ccccc2C1=O	4.9%	5.7%	-0.6%	?	44.7µM*	5.8%
O=C1c2cc(O)cc(O)c2OC[C@@H]1c1ccc(O)c(O)c1	.	.	.	.	-2.2%	.
COc1ccc(C2CC(c3cccs3)=NN2c2ccc(C=O)cc2)cc1 (stereo unspecified)	108.5%	89.1µM*	13.5%	?	9.9%	22.0%
O=C1S/C(=C\c2ccc(N3CCOCC3)o2)C(=O)N1Cc1c(F)cccc1Cl	16.0%	0.6%	14.1%	3.98µM*	?	15.6%
CSc1cccc(N2CC(C(=O)Nc3cccc(S(=O)(=O)N4CCCC4)c3)CC2=O)c1 (stereo unspecified)	-4.8%	50.1µM*	8.9%	-20.8%	-1.7%	4.7%
O=S1(=O)C2CC3OC2(CC3c2ccc(F)cc2)CN1Cc1ccc(Cl)cc1 (stereo unspecified)	.	.	.	.	6.0%	.
O=C1c2c(O)cc(O)cc2O[C@H](c2ccc(O)c(O)c2)C1O (stereo partly specified)	.	.	.	.	-9.5%	.
CC(=O)OCCCNc1cc(Sc2ccc(Cl)cc2)c2nonc2c1[N+](=O)[O-]	8.5%	2.0%	20.4%	-8.1%	10µM*	1.5%
COC(=O)c1ccc(NS(=O)(=O)c2ccc(S(=O)(=O)N3CCOCC3)cc2)cc1	1.7%	7.1%	-0.4%	-2.5%	15.9%	-4.4%
CCN(CC)c1ccc(C=Nc2ccc(C)cc2)c(O)c1	3.0%	-3.9%	0.7%	-16.1%	-1.1%	-1.0%
Clc1ccccc1C1CC(c2ccccc2)=Nc2ccccc2N1 (stereo unspecified)	17.1%	9.3%	6.7%	50.1µM*	16.9%	-22.8%
O=C(C=Cc1ccccc1)c1c[nH]c2ccccc2c1=O	79.4µM*	0.4%	3.8%	-11.9%	-1.8%	-0.7%
Cc1cc2cc(CNC(=O)c3ccc(Br)o3)ccc2n1C	-8.1%	-1.3%	2.8%	-12.5%	79.4µM*	-2.2%
C=C(CN(C)C)C(=O)c1cc(OC)c(OC)cc1OC	-17.3%	-0.4%	16.8%	2.0%	50.1µM*	0.6%
Cc1cc(/C=C2/NC(=O)NC2=O)c(C)n1-c1ccc(N2CCOCC2)cc1	-3.7%	2.9%	21.8%	-2.4%	-14.6%	-0.6%
CN(C)c1ncnc2ccc(-c3ccc4c(c3)OCO4)cc12	.	.	.	.	-16.6%	.
SMILES	EPAC1 antagonist	EPAC1 ag	EPAC2 agonist	USP1-UAF1 inh	VDR inh	EPAC2 antag
FC(F)(F)c1ccccc1Cc1c(-c2ccccc2)nc2ccc(Cl)cn12	-9.0%	7.7%	-1.8%	.	.	-28.6%
O=C(O)c1cc(N2N=C(C(F)(F)F)/C(=C/C=C/c3ccco3)C2=O)ccc1Cl	35.5µM*	-0.5%	13.9%	28.2µM*	?	?
C=C1CCN(C(C)C(=O)OCc2ccc(C)cc2)S(=O)(=O)c2ccccc21 (stereo unspecified)	.	.	.	.	-4.2%	.
CCCC(=O)NCc1ccc2c(c1)cc(C)n2C	-1.3%	-3.9%	1.3%	-24.4%	-7.3%	4.9%
CSc1ccc2c(c1)C(N1CCN(C)CC1)Cc1ccccc1S2 (stereo unspecified)	-9.4%	0.7%	13.8%	-18.0%	50.1µM*!	-15.2%
COc1ccc(NC(=O)CN(c2cc(C)cc(C)c2)S(=O)(=O)c2c(C)n[nH]c2C)cc1	-16.1%	-25.8%	-1.1%	-6.3%	89.1µM*	1.2%
COc1ccccc1OC(=O)CCc1nc2ccccc2s1	-20.5%	7.2%	-5.2%	-19.7%	-13.8%	-16.4%
Cc1ccc(CNC(=O)c2c(C)oc3nc(C)nc(N4CCOCC4)c23)cc1	.	.	.	-18.7%	13.2%	.
COc1ccc(-c2cnnc(N/N=C/c3ccc(O)c(O)c3)n2)cc1	?	-0.2%	2.4%	-17.6%	-5.9%	-1.4%
Cc1cc(F)ccc1-n1nnc(C(N)=O)c1C	.	.	.	-17.0%	-8.6%	.
COc1cccc(CNc2nc(Cl)nc3nc[nH]c23)c1	.	.	.	.	9.1%	.
CC(C)C(=O)SCCCCCCC(=O)Nc1nc(-c2ccccc2)cs1	.	.	.	.	2.2%	.
CC(=O)NC(c1ccc(C)cc1)c1cc(Cl)c2cccnc2c1O (stereo unspecified)	-9.1%	-1.7%	8.0%	-18.5%	18.5%	39.8µM*
Fc1ccc(Nc2nc(-c3ccoc3)nc3ccccc23)cc1	.	.	.	.	15.8µM*	.
O=C(Nc1cccc(Cl)c1)N1CCCC1	-12.9%	19.4%	0.6%	-15.1%	17.8µM*	3.7%
Nc1nc(N)c2nc(-c3ccccc3)c(N)nc2n1	2.4%	-3.6%	5.9%	-17.6%	7.6%	5.1%
CCOC(=O)c1c(-n2cnnn2)sc2c1CCCC2	-8.5%	15.3%	1.5%	-19.3%	-26.5%	3.9%
O=Cc1ccc(Sc2nnc(-c3ccccc3)o2)c([N+](=O)[O-])c1	?	0.0%	6.5%	-19.4%	79.4µM*	-1.0%
N#CC(C(=O)NCc1ccccc1)c1nc2ccccc2nc1N1CCCC1 (stereo unspecified)	58.6%	16.0%	89.1µM*	?	-23.6%	115.1%[57.1 µM]
CN(C)C(=O)c1ccc(-c2nccc(NCc3cccs3)n2)cc1	.	.	.	.	44.7µM*	.
O=C1S/C(=C/c2ccc(N3CCOCC3)o2)C(=O)N1Cc1c(F)cccc1Cl	10.5%	-7.2%	18.2%	?	79.4µM*	29.9%
Cc1c(/C=C/C(=O)c2cccs2)cnn1C	-4.4%	4.3%	3.7%	-13.9%	?	-0.6%
O=C(COc1cccc(OC(F)F)c1)Nc1ccc(SC(F)F)cc1	-3.0%	12.8%	-19.7%	-10.5%	3.9%	25.1µM*

Bioassay records as filed in PubChem.
